Measurements reported in PubChem BioAssay (NCI).
The panel holds about 83,000 compounds, 20% with a hit somewhere; the sample as a whole holds those more often.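 How to read the values: 0–100, growth inhibition (40 = 60% inhibited); 0, no net growth; -100 to 0, cell death (-40 = 40% of starting cells died; -100 = all dead).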 A number with no mark means an inactive call. The source made the active and inactive calls. How the source made its calls: active means growth percent below 10; inactive means the rest.

Experiments:
Experiment in all cases: NCI-60 one-dose screen, 48 h (100 = growth as untreated, 0 = no growth, -100 = all killed)
Details in all cases: 10 µM unless noted
SK-MEL-2 melanoma = system: SK-MEL-2 melanoma
EKVX NSCLC = system: EKVX NSCLC
SN12C renal = system: SN12C renal
UO-31 renal = system: UO-31 renal
TK-10 renal = system: TK-10 renal
ACHN renal = system: ACHN renal
CAKI-1 renal = system: CAKI-1 renal
A498 renal = system: A498 renal
CCRF-CEM leukemia = system: CCRF-CEM leukemia
MOLT-4 leukemia = system: MOLT-4 leukemia

Row | SMILES | growth (SK-MEL-2 melanoma) | growth (EKVX NSCLC) | growth (SN12C renal) | growth (UO-31 renal) | growth (TK-10 renal) | growth (ACHN renal) | growth (CAKI-1 renal) | growth (A498 renal) | growth (CCRF-CEM leukemia) | growth (MOLT-4 leukemia)
1 | CN(C)CCC(CCN(C)C)(C(=O)O)c1ccccc1 | 102% | 107% | 98.4% | 88.3% | 106% | 98.5% | 95.4% | 90.4% | 100% | 109%
2 | N#Cc1ccc(O)c(C2=NCC(c3ccc(-c4ccccc4)cc3)O2)c1 (stereo not given) | -4.74% (active) | 15.6% | 29.8% | 1.37% (active) | 12.4% | 11.6% | 3.1% (active) | 48.6% | 11.6% | 0.755% (active)
3 | CC1(C)CC[C@]2(CO)CC[C@]3(C)[C@](O)([C@H](O)C[C@@H]4[C@@]5(C)CCCNC(C)(C)[C@@H]5CC[C@]43C)[C@@H]2C1 | 106% | 107% | 90% | 73% | 103% | 108% | 97.5% | 83.6% | 74.6% | 46%
4 | O=C(Nc1cccnc1Nc1ccccc1)c1cn(Cc2cccc(Oc3ccccc3)c2)nn1 | 75.6% | 59.8% | 56.7% | 51.8% | 82.1% | 76.6% | 69.6% | 45.3% | 47.4% | 31.1%
5 | CCOC(=O)c1cnn(CC(C)O)c1NC(=O)NCc1cccc(F)c1 (stereo not given) | 85.6% | 99.9% | 103% | 91.7% | 86.9% | 106% | 97.3% | 96.4% | -2.06% (active) | 81.4%
6 | Nc1ccc(Br)cc1C(F)(F)F | 104% | 109% | 99.8% | 88.1% | 108% | 96.5% | 104% | 107% | 101% | 108%
7 | CN(C)CCCn1c2c(c3cnccc3c1=O)C(=O)c1ccccc1-2 | -13.5% (active) | 40.9% | 1.1% (active) | -39% (active) | 3.67% (active) | -25.9% (active) | 1% (active) | 25.8% | 9.81% (active) | -2.22% (active)
8 | CCOC(=O)c1nnn(-c2no[n+]([O-])c2-c2ccc(OC)cc2)c1COc1cccc2cccnc12 | 3.57% (active) | 44.8% | 3.95% (active) | 34.3% | 33.2% | 21.8% | 24.1% | 103% | 4.84% (active) | 10%
9 | CN(C)c1ccc(CNCCO)cc1 | 65.8% | 103% | 99.9% | 91.5% | 82.9% | 102% | 101% | 111% | 88.4% | 99%
10 | C=CCn1cc(-c2nc3ccccc3s2)c2cc(-c3ccc4c5c(cccc35)C(=O)N(CCO)C4=O)ccc21 | 105% | 81.3% | 89.2% | 62.7% | 138% | 94.5% | 75.2% | 113% | 104% | 91.3%
11 | c1cc(OCCCCCOc2cccc(-c3nc4ccccc4[nH]3)c2)cc(-c2nc3ccccc3[nH]2)c1 | 9.28% (active) | 2.5% (active) | 26.4% | 3.69% (active) | 25.7% | 6.47% (active) | 36.4% | 9.68% (active) | -18.9% (active) | -13.5% (active)
12 | Nc1[nH]nc2nc(-c3ccccc3)n3c4ccccc4nc3c12 | 98.8% | 78% | 104% | 83.2% | 110% | 89% | 83.1% | 89.2% | 102% | 97.9%
13 | COc1cc(C[C@H]2COc3cc(O)cc(O)c3C2=O)ccc1O | 13.2% | 74.3% | 40.9% | 48.8% | 58.7% | 41.7% | 35.8% | 90.4% | 11.4% | 29.3%
14 | COc1ccc(C/C(C)=C(\c2ccc(O)cc2)c2ccc(OCCN3CCCCC3)cc2)cc1 | 114% | 90.1% | 89.9% | 56.6% | 85.2% | 93.1% | 104% | 110% | 54.4% | 38.4%
15 | CSc1ccc2c3c(n(CCCn4ccnc4)c(=O)c2c1)-c1ccccc1C3=O | 97.1% | 84.4% | 45.1% | 26.3% | 83.1% | 12.4% | 24.6% | 68.5% | 15.6% | -3.86% (active)
16 | O=C1Nc2ccc(Cl)cc2/C1=C/c1ccc[nH]1 | 96.2% | 32.8% | 87.5% | 47.7% | 61.4% | 59.6% | 45.7% | 134% | 96.2% | 83.4%
17 | CC(=O)O[C@H]1CC[C@]2(C)[C@H]3CC=C4[C@@H]5CC(C)(C)CC[C@]5(C(=O)N5CCN(CCC#N)CC5)CC[C@@]4(C)[C@]3(C)CC[C@H]2C1(C)C | 68.7% | 65.8% | 53.4% | 30.2% | 54.1% | 28.2% | 35.1% | 5.98% (active) | 27.5% | 19.7%
18 | CN(C)CCn1c(=O)c2ccccc2n2nc3ccccc3c12 | 128% | 94.1% | 69.9% | 52.9% | 97.9% | 46.6% | 77.6% | 9.6% (active) | 81.8% | 29.9%
19 | COc1ccc(C/C(C)=C(\c2ccc(Cl)cc2)c2ccc(OCCN3CCCC3)cc2)cc1 | 96.8% | 96.7% | 82.7% | 66.3% | 87.6% | 94.8% | 83.4% | 110% | 57.2% | 44.6%
20 | O=C(Nc1nc(Cl)nc(Nc2ccc(N3CCOCC3=O)cc2)n1)c1ccc(Cl)s1 | 84% | 102% | 92.1% | 91.5% | 120% | 95.7% | 99.8% | 85.7% | 80.9% | 85.2%
21 | COc1cc2c(c(OC)c1OC)CCC(c1cccc(C(=O)Nc3ccc(Br)cc3)c1)O2 (stereo not given) | 46.4% | 60.5% | 47.1% | 39.7% | 77.4% | 67.9% | 73.6% | -3.18% (active) | 53.3% | 25.1%
22 | Cn1cc(-c2csc(-c3cn(CCCN4CCOCC4)c4ccc(F)cc34)n2)c2cccnc21 | 86.3% | 63% | 78.5% | 50.2% | 75.1% | 63.8% | 79% | 36.1% | 36.4% | 32.1%
23 | COc1ccc2[nH]cc(-c3nonc3-c3c[nH]c4ccc(Br)cc34)c2c1 | 73.1% | 29.9% | 67.7% | 36.5% | 49.9% | 38.7% | 24.8% | 51.4% | 38.6% | 28.3%
24 | Nc1ncccc1O | 17.3% | 120% | 96.7% | 92.5% | 108% | 5.59% (active) | 56.6% | 99.7% | 84.6% | 65%
25 | c1ccc(-c2nc3ccccc3[nH]2)c(OCCCCCOc2ccccc2-c2nc3ccccc3[nH]2)c1 | 85.4% | 68.2% | 63.4% | 58.6% | 100% | 89.4% | 104% | 71.5% | -44.1% (active) | 56.3%
26 | O=C(O)CC(C(=O)O)/C(=C\c1ccccc1)c1ccccc1 (stereo not given) | 109% | 110% | 104% | 89.1% | 108% | 104% | 103% | 93% | 94.6% | 98.9%
27 | COc1ccc(N/N=C/c2cn(-c3ccc(C(=O)O)cc3)nc2-c2cc3ccccc3oc2=O)cc1 | 60.3% | 46.6% | 89.2% | 22.8% | 97.1% | 28.6% | 60.8% | 125% | 32.9% | 34.6%
